Screens from PubChem.
KDM5B inhibitor: KDM5B demethylase inhibition; AID 1347165; Q9UGL1; KDM5B demethylase, FDH-coupled NADH fluorescence (FDH is formaldehyde dehydrogenase); 2.6% of 220,000 active; Potency, µM (highest dose often 57.7 µM), most hits filed as inhibitors; active = well fitted inhibition curve with a large enough effect; inconclusive = small, poorly fitted or top-dose-only effect; inactive = no such curve, though single readings can be large or run the other way; also: nearly all actives have a fitted effect of over 70% in size
Target sequence (Q9UGL1 whole entry, looked up): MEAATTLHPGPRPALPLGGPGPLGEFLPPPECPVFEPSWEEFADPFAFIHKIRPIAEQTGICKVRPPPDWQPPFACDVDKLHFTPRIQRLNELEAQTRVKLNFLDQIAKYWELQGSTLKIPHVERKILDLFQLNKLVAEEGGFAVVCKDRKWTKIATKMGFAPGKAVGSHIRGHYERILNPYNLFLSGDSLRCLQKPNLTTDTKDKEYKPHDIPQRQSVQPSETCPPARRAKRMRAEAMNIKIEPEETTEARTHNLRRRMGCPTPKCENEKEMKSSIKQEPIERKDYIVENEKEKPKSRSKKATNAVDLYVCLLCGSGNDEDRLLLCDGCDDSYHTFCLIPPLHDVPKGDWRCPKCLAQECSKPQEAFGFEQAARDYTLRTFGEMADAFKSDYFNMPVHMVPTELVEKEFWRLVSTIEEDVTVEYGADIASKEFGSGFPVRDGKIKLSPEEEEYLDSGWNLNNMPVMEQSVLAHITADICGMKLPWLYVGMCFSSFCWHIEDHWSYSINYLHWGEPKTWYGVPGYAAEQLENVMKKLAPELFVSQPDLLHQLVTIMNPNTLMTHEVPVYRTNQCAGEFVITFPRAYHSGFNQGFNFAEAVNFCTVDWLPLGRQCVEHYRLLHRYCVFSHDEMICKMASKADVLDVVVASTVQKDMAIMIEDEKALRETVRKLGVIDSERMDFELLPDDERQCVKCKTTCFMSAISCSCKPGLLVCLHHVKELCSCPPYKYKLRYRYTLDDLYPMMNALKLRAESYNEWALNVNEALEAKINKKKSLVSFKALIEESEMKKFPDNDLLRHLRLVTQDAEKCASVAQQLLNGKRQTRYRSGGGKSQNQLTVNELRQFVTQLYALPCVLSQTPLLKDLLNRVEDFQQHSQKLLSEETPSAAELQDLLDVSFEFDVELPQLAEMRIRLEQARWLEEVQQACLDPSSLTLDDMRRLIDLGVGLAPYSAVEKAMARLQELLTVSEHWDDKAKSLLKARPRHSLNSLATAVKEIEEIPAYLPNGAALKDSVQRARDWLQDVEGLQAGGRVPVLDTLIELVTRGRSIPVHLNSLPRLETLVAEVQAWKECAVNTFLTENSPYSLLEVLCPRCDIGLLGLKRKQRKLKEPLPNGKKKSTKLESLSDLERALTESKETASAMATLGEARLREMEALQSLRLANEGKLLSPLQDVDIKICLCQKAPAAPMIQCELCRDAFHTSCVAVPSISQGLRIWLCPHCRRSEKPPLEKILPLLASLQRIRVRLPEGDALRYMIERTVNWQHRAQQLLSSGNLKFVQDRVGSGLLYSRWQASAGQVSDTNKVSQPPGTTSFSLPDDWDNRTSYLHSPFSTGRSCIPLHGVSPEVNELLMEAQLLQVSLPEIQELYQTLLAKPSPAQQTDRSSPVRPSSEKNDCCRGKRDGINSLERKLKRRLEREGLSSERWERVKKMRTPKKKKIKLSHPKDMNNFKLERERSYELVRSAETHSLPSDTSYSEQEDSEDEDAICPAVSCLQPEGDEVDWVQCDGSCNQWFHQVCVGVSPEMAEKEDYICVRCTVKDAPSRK
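qHTS format, multiple compound concentrations. Buffer 50 mM HEPES pH 7.5/0.01% Tween-20; 200 nM KDM5BΔAP final; 10 min compound preincubation; substrate-mix levels 12.5 µM peptide, 25 µM α-KG, 0.25 mM NAD⁺; 30 min RT; ΔRFU.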
IP6K1 inhibitor: inhibitors of human IP6K1; Q92551; AID 1645851; activity change, % (series mostly up to about 58 µM); IP6K1 kinase, ADP-Glo luminescence, 2 h; hits give low values; 0.81% of 140,000 active; in the data active = activity change below about -25%
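ADP-Glo luminescence measures ADP made by human IP6K1 during a 2 h RT reaction with ATP/IP6 (mix at 1.3 mM/130 uM); top library doses 57.5 and 19.1 uM final.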
Of the large screens only hits and unclear results are named; the others gave an inactive call. In the library only some 2.8% were active in any assay of this set; here they are far more common.

CCn1cc(S(=O)(=O)NC2CCc3nn(CC4CC4)c(=O)n3CC2)cn1 (stereo not drawn)	none
COc1ccc(C(=O)NCc2nnc3cc(-c4nc(C)no4)ccn23)cc1F	KDM5B inhibitor 7.94µM
Cn1cccc1C(=O)N1CC(Oc2ccc(-c3nc(-c4ccccc4)no3)cc2)C1	KDM5B inhibitor 28.2µM
CCC[C@H]1CN(C(=O)c2ccc3c(c2)nc(NCCOC)n3C)C[C@@H]1N	none
COc1ccc(NC(=O)CCc2cc3cc(C)ccc3[nH]c2=O)c(OC)c1	none
O=C(OCC(=O)c1c[nH]c2ccccc12)c1ccc(CO)cc1	none (no result: IP6K1 inhibitor)
COc1ccccc1-c1cnc(Nc2cccnc2OC)c2c1CCO2	KDM5B inhibitor 35.5µM
COc1ccccc1-c1ccnc(N[C@H]2CO[C@H]3[C@@H]2OC[C@@H]3NS(=O)(=O)c2cccs2)n1	KDM5B inhibitor inconclusive
Cc1ccc(CN2CCC3(CC2)CN(c2ncccn2)CC3CO)cc1C (stereo not drawn)	KDM5B inhibitor 25µM
O=C(COc1ccc([N+](=O)[O-])cc1)Nc1ccc2oc(-c3cccnc3)nc2c1	none (no result: IP6K1 inhibitor)
Cc1c(Br)c(C(F)(F)F)nn1CC(=O)Nc1c(F)cc(F)cc1Br	none (no result: IP6K1 inhibitor)
O=C(c1cc(-c2cccc(C(F)(F)F)c2)c2nncn2n1)N1CCCC1	KDM5B inhibitor 50µM
COCCN[C@H]1C[C@@H]2c3[nH]c4ccccc4c3C[C@@H](C(=O)OC)N2[C@H](c2ccccc2)C1	KDM5B inhibitor 28µM
O=C(NC1CCCCC1)[C@@H]1C[C@@H](O)CN1C1CCN(C(=O)CN2CCCC2=O)CC1	none
COCc1ccc2c(c1)c(OC(C)(C)C(=O)N1CC(O)C1)nn2CCC(C)C	KDM5B inhibitor 35µM
O=C(NCc1cccs1)c1noc(-c2ccc(F)cc2)n1	none
O=C(Cc1c[nH]c2ncc(-c3cccc(OC(F)(F)F)c3)cc12)NCc1cccnc1	KDM5B inhibitor 28µM
C[S+](=O)([O-])CCn1ncc2cc(OCc3cccc(-c4ccccc4F)c3)ccc21	KDM5B inhibitor inconclusive
COc1ccc(-c2nc(-c3ccccc3)c(-c3ccc(O)cc3)[nH]2)cc1	KDM5B inhibitor inconclusive
Cn1cc([C@@H](NC(=O)c2cc(=O)n(-c3ccccc3)[nH]2)C2CC(O)C2)cn1 (stereo partly drawn)	none
CC(=O)Nc1ccc(OCC(=O)c2ccccc2)cc1	none (no result: IP6K1 inhibitor)
Cc1cn2nc(C(=O)N3CCN(c4ccccc4)CC3)cc2c(N(C)Cc2ccccc2)n1	KDM5B inhibitor 25µM
CCC(=O)N1CCN(c2nc3c(s2)CC(C(=O)NCc2ccc(C)o2)CC3)CC1 (stereo not drawn)	KDM5B inhibitor 25µM
O=C(O)C1(c2ccccc2)CCN(S(=O)(=O)c2ccccc2)CC1	none
COc1cccc(CN2Cc3nc(-c4ccc(F)cc4)ccc3OCC2=O)c1	none
O=C(c1ccoc1)N1CC(Oc2cccc(-c3nc(-c4ccccc4)no3)c2)C1	KDM5B inhibitor inconclusive
C[C@H](NC(=O)C1CC(=O)N(c2ccc(F)cc2)C1)C(=O)NCCc1c[nH]c2ccccc12 (stereo partly drawn)	none (no result: IP6K1 inhibitor)
COc1ccc(Nc2ncc(-c3ccccc3OC)c3c2OCC3)cc1	KDM5B inhibitor 35.5µM
O=C(c1ccncc1)N1CCC2(CC1)CN(c1ncccn1)CC2CO (stereo not drawn)	KDM5B inhibitor 22µM
O=C(NCc1cccs1)c1nc(-c2ccsc2)c2ccccn12	KDM5B inhibitor 40µM
O=C(NCc1ccccc1)O[C@@H]1CO[C@H]2[C@@H]1OC[C@@H]2Nc1nccc(-c2ccc3c(c2)OCO3)n1	KDM5B inhibitor inconclusive
COc1ccc(Br)cc1C(=O)Nc1ccc2oc(-c3cccnc3)nc2c1	KDM5B inhibitor inconclusive
O=C(NCc1ccc(Cl)cc1)c1ccn2nccc2c1	KDM5B inhibitor 35.5µM
CC(=O)N1CCC(C(=O)Nc2cccc(S(=O)(=O)N3CCCC3)c2)CC1	none (no result: IP6K1 inhibitor)
Cc1ccc(OCc2nc(C3CCN(C(=O)c4ccn[nH]4)CC3)no2)cc1	none
CN(c1ccccc1)c1ccc2c(n1)CN(Cc1ccc(F)cc1)C(=O)CO2	KDM5B inhibitor 32µM
COCC(=O)N1CCC(Oc2ccccc2C(=O)N2CCN(c3ccccn3)CC2)CC1	KDM5B inhibitor inconclusive
Cc1ccc(-c2ccc3nnc(CNC(=O)c4ccco4)n3n2)cc1	KDM5B inhibitor 32µM
CO/N=C(/C(=O)N[C@@H]1C(=O)N2C(C(=O)OCOC(=O)C(C)(C)C)=C(C)CS[C@H]12)c1csc(N)n1	none (no result: KDM5B inhibitor)
c1csc(-c2ccnc(N[C@H]3CO[C@H]4[C@@H]3OC[C@@H]4NCC3CCCCC3)n2)c1	KDM5B inhibitor 40µM
Cn1cnnc1CC1CCN(C(=O)CCc2nc3ccccc3[nH]c2=O)CC1	KDM5B inhibitor 25µM
COCCN1Cc2ccc(NCC(C)C)nc2C(C)(C(=O)NC2CC2)C1 (stereo not drawn)	KDM5B inhibitor 32µM
COc1ccc(NC(=O)C2CCc3nnc(C4CCN(C(=O)NC(C)(C)C)CC4)n32)cc1 (stereo not drawn)	none (no result: KDM5B inhibitor)
O=C(COCC1CCCO1)N1CCc2onc(-c3ccc4c(c3)OCO4)c2C1 (stereo not drawn)	KDM5B inhibitor 22µM
Cc1cccc(CNC(=O)CCC2CCN(S(=O)(=O)c3cccc(F)c3)CC2)c1	none
O=C(NC1CC1)C1COC2(CCN(C(=O)c3cccc([N+](=O)[O-])c3)CC2)N1C(=O)c1ccccc1 (stereo not drawn)	none
O=C(NC1CC1)[C@@H]1CN(Cc2ccc(Cl)cc2F)C[C@H]1CO	none
O[C@@H]1C[C@@H](c2nc(-c3ccc(F)cc3)no2)N(Cc2ncc[nH]2)C1	none
CNC(=O)c1cc(Oc2ccc(NC(=O)Nc3cc(C(C)(C)C)nn3-c3ccc4ncccc4c3)c(F)c2)ccn1	none (no result: KDM5B inhibitor)
COc1ccc(-c2nc3cc(C)ccc3cc2CN2CCC(NC(C)=O)C2)cc1 (stereo not drawn)	KDM5B inhibitor 20µM
CC1=C[C@@H](CC#N)[C@H](C(C)C)C[C@H]1CC(=O)N1CCN(c2cnccn2)CC1	KDM5B inhibitor 35µM
COc1ccccc1CNC(=O)c1cc(C)nc2ccc(C)cc12	none (no result: IP6K1 inhibitor)
Cc1ccc(CN2CCn3c(nn(-c4ccc([N+](=O)[O-])cc4)c3=O)C2)cc1	KDM5B inhibitor inconclusive
O=C(NCc1cccs1)c1ccc(-c2ccccc2)cc1	none (no result: IP6K1 inhibitor)
Cc1ccc(CNC(=O)C2CCc3nc(N4CCN(C(=O)C(C)C)CC4)sc3C2)o1 (stereo not drawn)	none
CCOc1ccc(NC(=O)COc2ccc(Cl)cc2Cl)c2cccnc12	none (no result: IP6K1 inhibitor)
COc1ccc(-c2cc3nc4c(c(=O)n3[nH]2)CN(C(=O)CCCc2nc3ccccc3s2)CC4)cc1	KDM5B inhibitor 32µM
COc1cccc(CN2Cc3nc(N4CCN(C)CC4)ccc3OCC2=O)c1	KDM5B inhibitor inconclusive
CC(C)c1noc(-c2cccn3c(CNC(=O)c4cccnc4)nnc23)n1	KDM5B inhibitor inconclusive
Cc1cc(C)c(CNC(=O)c2cc(-c3cccnc3)cc3c2OCCN3C(C)C)c(=O)[nH]1	KDM5B inhibitor inconclusive
Cc1ccccc1S(=O)(=O)N1CCCC2(C1)Nc1cccnc1NC2=NC1CCCC1 (stereo not drawn)	KDM5B inhibitor inconclusive
Cn1c(=O)c2c(ncn2CCCC(=O)Nc2ccc(N3CCCC3=O)cc2)n(C)c1=O	none (no result: IP6K1 inhibitor)
CCOc1ccccc1CNC(=O)c1noc(-c2ccc3c(c2)OCO3)n1	KDM5B inhibitor 31.6µM
COC(=O)CNC(=O)C1CN(c2ccc(F)cc2)C(=O)N1 (stereo not drawn)	none
CC(=O)Nc1cccc(-c2ncc3c(n2)OCCN(CC2CC2)C3=O)c1	KDM5B inhibitor 32µM
OCc1cn(CC2CCN(c3ncnc4nc[nH]c34)CC2)nn1	none
COc1ccccc1-c1noc(-c2nnn3c2COC(c2ccc(Cl)cc2)C3)n1 (stereo not drawn)	KDM5B inhibitor inconclusive
COc1ccc(Cl)cc1-c1ncc2c(n1)OCCN(Cc1ccc(F)cc1F)C2=O	KDM5B inhibitor 35µM
Cc1ccc(S(=O)(=O)N(C)Cc2ccccc2)cc1C(=O)N1CCCCC1	none (no result: IP6K1 inhibitor)
COc1ccc(CN2CCn3c(nn(-c4ccc(F)cc4F)c3=O)C2)cc1	KDM5B inhibitor 22µM
